# Screens deposited in PubChem by National Center for Advancing Translational Sciences (NCATS).
# FMDV inh – foot and mouth disease virus antiviral activity; AID 1159524; Potency, µM (highest dose often 57.9 µM), without a hit: at the top dose activity change, negative = inhibition, usual class: inhibitors; hit rate 1.2% among 410,000; FMDV antiviral cell-based qHTS; calls by dose curve; tested in HEK293T cells; note: read-out not given here; nearly all actives have a fitted effect of over 45% in size
# Vaccinia mCherry – vaccinia inhibition (mCherry reporter); Potency, µM (doses to about 36.5 µM), for inactives: at the highest dose activity change, negative = inhibition, hits mostly inhibitors; hit rate 0.63% among 310,000; Vaccinia virus mCherry reporter infection, fluorescence; calls by dose curve; tested in A549 cells; note: nearly all actives have a fitted effect of over 35% in size
# FBPA Giardia inh – inhibitors of Giardia lamblia fructose-1,6-bisphosphate aldolase; purified Giardia FBPA; A8B2U2; hit rate 0.71% among 290,000; Potency, µM (top dose mostly 59.6 µM), without a hit: top-dose activity, negative = inhibition, actives largely listed as inhibitors; active = well fitted inhibition curve with a large enough effect; inconclusive = small, poorly fitted or top-dose-only effect, or effect the other way; note: nearly all actives have a fitted effect of over 55% in size
# Target sequence (A8B2U2 whole entry, looked up): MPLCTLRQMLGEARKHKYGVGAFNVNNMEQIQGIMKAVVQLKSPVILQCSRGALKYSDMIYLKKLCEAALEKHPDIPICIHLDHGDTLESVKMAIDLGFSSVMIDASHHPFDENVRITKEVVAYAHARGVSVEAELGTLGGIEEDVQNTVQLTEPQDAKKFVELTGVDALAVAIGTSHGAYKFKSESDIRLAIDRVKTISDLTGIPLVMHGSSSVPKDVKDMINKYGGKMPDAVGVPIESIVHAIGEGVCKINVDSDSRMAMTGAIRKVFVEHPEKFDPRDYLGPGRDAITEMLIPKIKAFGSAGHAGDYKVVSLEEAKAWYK
#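 40 nM FBPA preincubated 10 min at RT with compound (up to 57.5 uM final), then substrate plus GAPDH/TPI/NAD/arsenate coupling and diaphorase/resazurin added. Fluorescence read after 20 min at RT, 525/598 nm.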
# Vaccinia Venus – vaccinia inhibition (Venus reporter). Potency, µM (top dose mostly 36.5 µM), for inactives: at the top dose activity change, negative = inhibition, actives largely listed as inhibitors. hit rate 0.46% among 330,000. Vaccinia virus Venus reporter expression, fluorescence; calls by dose curve; tested in A549 cells; note: nearly all actives have a fitted effect of over 30% in size
# * hit, by the source's call; i = inactive; ? = inconclusive; . = no result shown; [ ] = remark or other dose. Only some compounds are listed: those with a hit (about 2.2% of all), similar ones and a draw of the others. % is set by controls: 0 for no effect and ±100 for the full control effect; potency is the fitted concentration of half-maximal effect.
SMILES,FMDV inh,Vaccinia mCherry,FBPA Giardia inh,Vaccinia Venus
CCOc1ccc(CN(C)C(=O)CCl)cc1,25µM*,?,3%,-21%
CCOC(=O)COc1ccc2c(C#N)c3ccccn3c2c1,-23%,.,5.6µM*,.
Cc1cc(C(=O)NCc2cc(F)cc3c2OCOC3)nn1C,33%,i[7.34 µM],0%,-6%[7.34 µM]
O=C(C[n+]1ccc2ccccc2c1)c1ccc(O)c(O)c1,.,-4%,.,-12%
O=C(CCN1CCc2ccccc2C1)Nc1cccc(F)c1,-2%,.,?,.
COc1ccc(C(=O)Nc2ccc(Nc3ccccc3)cc2)cc1[N+](=O)[O-],35µM*,.,-2%,.
CCOC(=O)c1c(SCCN2CCCC2)n(-c2ccccc2)c(=S)n(-c2ccccc2)c1=O,20µM*,-10%,.,-5%
O=C(NC(=S)Nc1ccccc1N1CCCCC1)c1ccco1,22µM*,i,0%,0%
COc1ccc(/C=C2\Cc3ccccc3C2=O)cc1OC,43%,-9%,0%,-18%
CCN(CC)c1ccc(NC(=O)c2sc3nc(-c4ccccc4)cn3c2C)cc1,-26%,-7%,.,?
O=[N+]([O-])c1ccc(N2CCCCCC2)c2nonc12,-7%,-15%,1%,i
CN1CCCC(CC2c3ccccc3Sc3ccccc32)C1 (configuration not stated),40µM*,-18%,.,-29%
O=C(Nc1nnc(-c2ccncc2)o1)c1ccccc1F,5%,-13%,?,-7%
Cc1nc([N+](=O)[O-])cn1CC(O)c1ccc2c(c1)OCCCO2 (configuration not stated),.,-5%,.,-9%
Cc1ccc(Oc2nc3c(c(=O)n(Cc4ccccc4F)c(=O)n3C)n2C)cc1,20µM*,.,-3%,.
O=C(O)c1ccccc1C(=O)N1CCN(Cc2ccc3c(c2)OCO3)CC1,-16%,.,4%,.
CS(=O)(=O)c1ccc(S(=O)CC(=O)Oc2ccc(Cl)cc2)c([N+](=O)[O-])c1 (configuration not stated),35µM*,?,-27%,-10%
Cn1nnnc1Sc1ncnc2scc(-c3ccsc3)c12,16µM*,.,.,.
Cc1ccc(O/C=C2/Nn3c(nnc3-c3cc(-c4ccccc4)n[nH]3)S2)cc1,.,-11%,.,-28%
COc1cc(CNc2nc(C)c([N+](=O)[O-])c(C)c2C#N)cc(OC)c1OC,25µM*,-4%,-12%,-15%
Cc1ncc2c(c1CNC(=O)c1ccsc1)CCN(C(=O)c1c(F)cccc1Cl)C2,-8%,33%,.,55%
COc1ccc(C(C)(C)C)cc1NC(=O)c1ccc[n+]([O-])c1,3%,i,2%,-1%
CN(C)CC(C)(O)c1ccc2c(c1)CN(C(=O)c1ccc(-n3cccn3)cc1)CCO2 (configuration not stated),-1%,-6%,.,10%
Cc1cc(C)nc(Sc2c(C)nn(-c3ccccc3)c2C)n1,-22%,.,1%,-9%
Cc1[nH]c2ccccc2c1/C=C/c1ccnc2ccccc12,.,-29%,.,80%
SMILES,FMDV inh,Vaccinia mCherry,FBPA Giardia inh,Vaccinia Venus
COc1ccc(NC(=O)N2c3ccc(OC)cc3C(C)=CC2(C)C)cc1,-7%,.,11µM*,.
O=S(=O)(Nc1cc(O)cc2cccnc12)c1ccc(Cl)s1,.,.,3.2µM*,.
O=c1c2ccccc2cnn1CCOc1ccccc1,10µM*,i,-2%,-10%
CC(C)Cn1c(N)c(C(=O)CSc2nc3ncc(Cl)cc3[nH]2)c(=O)n(C)c1=O,16µM*,i,.,-8%
Cc1[nH][nH]c(=O)c1C(c1ccc(-c2ccc(C(=O)O)cc2)o1)c1c(C)[nH][nH]c1=O,8%,i,5.6µM*,0%
CCS(=O)(=O)c1oc(-c2ccc(F)cc2)nc1S(=O)(=O)c1ccccc1,18µM*,?,.,?
CCCCCCNC(=O)O[C@H]1Cn2c(=O)n(CCCCCC)c(=O)n2[C@@H]2CN(S(=O)(=O)c3ccc(C)cc3)C[C@]12O,?,?,.,16µM*
c1cncc(-c2nnc(-c3cccnc3)nn2)c1,?,-9%,?,2%
COc1cccc(C(=O)Nc2cccc(C(=O)NCC(C)C)c2)c1,-1%,-4%,0%,-16%
Cc1ccc2oc(C(F)(F)C(F)F)cc(=O)c2c1,-21%,-14%,6%,-6%
COc1ccc(C(=O)C(CN2CCCC2)c2ccccc2)cc1 (configuration not stated),16µM*,11µM*,-4%,?
COc1cc(OC)c(/C=C/c2cc3c4ccccc4ccc3[n+](C)c2)c(OC)c1,.,-23%,.,-16%
CCCCCCN1C[C@H](n2cc(-c3ccc(F)cc3)nn2)[C@@H](O)C[C@@H]1c1ccc(C)cc1,-22%,28µM*,.,?
COc1ccc(N=C(N)SCc2ccccn2)cc1,-7%,11µM*,-20%,11µM*
COc1ccc(-c2cc(C(F)(F)F)nc(S(=O)(=O)CCCC(=O)Nc3ccccc3C(F)(F)F)n2)cc1OC,22µM*,-18%,.,-16%
CC(C)C[C@H](N)c1cn([C@@H](CCCCN)C(=O)N2CCNCC2)nn1,?,0.5µM*,1%,0.79µM*
CC(C)(C)c1ccc(C(=O)N2CCC3(CC2)CC3C(=O)NCCc2ccccn2)cc1 (configuration not stated),26%,-15%,.,-8%
CCCc1cc(=O)[nH]c(SCC(=O)Nc2nc(-c3ccccc3)cs2)n1,-15%,-4%,2%,-3%
COc1ccc(CCCC(=O)N/N=C/c2ccc(C)cc2)cc1,47%,.,-12%,.
COCc1ccc(CN2CCOc3ccc(C4=CCCCC4)cc3C2)o1,-8%,-7%,.,1%
O=C1CCCc2c1[nH]c1c(Br)cccc21,-5%,.,1%,11µM*
CCN(CC)CC(=O)c1c(C)n(C)c2ccc(OC)cc12,.,-5%,.,-12%
CN(CCO)C(=O)c1cn(C2CCN(Cc3cccc(C(F)(F)F)c3)CC2)nn1,-10%,-2%,.,-5%
O=C(N[C@H]1CCC(=O)N(CCSc2ccc(Br)cc2)CC1)OCc1ccccc1,32µM*,-17%,.,-30%
COc1ccccc1N(C)S(=O)(=O)c1ccc(C(=O)Nc2cccc(S(=O)(=O)N3CCOCC3)c2)cc1,25µM*,.,.,.
CC(=O)OCCN(C)c1cc(SC(C)C)c2nonc2c1[N+](=O)[O-],-17%,i,-27%,-7%
O=C(CCCN1C(=O)/C(=C/c2ccccc2Cl)SC1=S)NNC(=O)c1ccc(Cl)cc1Cl,8.9µM*,-6%,8%,-8%
CCOC(=O)[C@]12Cc3cc(C)ccc3[C@H]1N(C)C(=O)c1ccccc12,-30%,i,.,4%
O=C(NCCN1CCC(n2c(=O)[nH]c3ccccc32)CC1)c1ccc(C(F)(F)F)cc1C(F)(F)F,20µM*,-21%,.,-13%
